Source: PubChem BioAssay (NMMLSC)
In the library only some 1.2% were active in any assay of this set; here they are far more common.
RGS7-Gao reg: regulators of human RGS7-Galphao interaction; P09471; Multiplexed bead flow cytometry, RGS7-Galphao binding; actives lie on both sides; binding response (% of control), % at 10 µM; 220,000 tested, 0.35% active; in the data active = binding response below about 49% or above about 150%; inconclusive = no clear call, values can overlap the other calls; inactive = in between;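 also: fluorescent Galphao held in activated GDP-AlF4 state binding bead-coupled RGS7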
Target sequence (P09471 whole entry, looked up): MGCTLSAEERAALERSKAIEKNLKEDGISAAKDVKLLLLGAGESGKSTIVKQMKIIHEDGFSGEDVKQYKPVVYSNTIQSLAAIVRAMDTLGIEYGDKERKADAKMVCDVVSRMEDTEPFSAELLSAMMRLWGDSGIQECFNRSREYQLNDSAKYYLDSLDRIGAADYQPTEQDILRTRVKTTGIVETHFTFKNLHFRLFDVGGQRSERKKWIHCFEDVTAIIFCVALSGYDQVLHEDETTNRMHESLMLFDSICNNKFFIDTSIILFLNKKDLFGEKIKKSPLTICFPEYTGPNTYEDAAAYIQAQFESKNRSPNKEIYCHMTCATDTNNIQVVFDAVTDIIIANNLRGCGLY
RGS16-Gao: modulates binding between human RGS16 and Galphao. 220,000 tested, 0.38% active. bead-based flow cytometry RGS16-Galphao binding, fluorescence; actives lie on both sides. binding response (% of control), % at 10 µM;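 also: Galphao activated by GDP with aluminum fluoride before binding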
Target sequence (O15492 whole entry, looked up): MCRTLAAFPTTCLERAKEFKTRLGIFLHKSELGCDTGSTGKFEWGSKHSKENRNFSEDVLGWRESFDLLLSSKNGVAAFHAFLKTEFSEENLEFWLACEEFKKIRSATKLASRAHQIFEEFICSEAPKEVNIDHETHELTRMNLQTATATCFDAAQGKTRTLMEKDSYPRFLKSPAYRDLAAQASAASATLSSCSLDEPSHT
Target sequence (P09471 whole entry, looked up): as the sequence (P09471 whole entry, looked up) above
RGS4-Gao reg: modulates binding of RGS4 to human Galphao. Multiplexed bead flow cytometry; actives lie on both sides. binding response (% of control), % at 10 µM. 220,000 tested, 0.33% active; in the data active = binding response below about 49% or above about 150%; inactive = in between;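 also: fluorescent Galphao activated with aluminum fluoride binding bead-coupled RGS4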
RGS8-Gao reg: modulates binding of RGS8 to human Galphao. P09471. multiplexed bead flow cytometry; actives lie on both sides. response (percent of control binding), % at 10 µM. 220,000 tested, 0.34% active; in the data active = response below about 60% or above about 140%; inactive = in between;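 also: Galphao activated as the GDP aluminium fluoride complex binding bead-coupled RGS8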
Avidin fluor: avidin bead compound fluorescence profile | Avidin beads, compound fluorescence 488/530 nm, flow cytometry; hits give high values | fluorescence (KMESF) at 10 µM | 220,000 tested, 0.38% active | AID 1775; in the data active = fluorescence above about 47
GSH fluor: compound fluoresces at 488/530 nm on GSH beads; GSH beads flow cytometry, compound fluorescence 488/530 nm; hits give high values; fluorescence (KMESF) at 10 µM; 190,000 tested, 0.25% active; AID 1776; in the data active = fluorescence above about 89;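 also: glutathione beads carrying GST-tagged Bcl family fusion proteins plus one bare bead set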
RGS4-Gao HTS: modulates binding between human RGS4 and Galphao; shares compounds with RGS16-Gao; AID 1504; 1,600 tested, 99% active; RGS4–Galpha-o binding response, % at 10 µM; multiplexed bead flow cytometry, RGS–Galpha-o binding;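 also: fluorescently labeled Galpha-o bound to GDP with aluminium fluoride binding biotinylated RGS beads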
Avidin counter: biotin-avidin bead binding disruption counter-screen. shares compounds with RGS16-Gao. 1,700 tested, under 10 active. inhibition, % at 10 µM. AID 1783. streptavidin beads, fluorescein-biotin binding, flow cytometry;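 active = inhibition above 50%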;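 also: median green fluorescence of gated singlet beads compared with DMSO control wells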
RGS8-Gao confirm: RGS8-Galphao interaction regulation, single point confirmation. bead-based flow cytometry RGS8-Galphao binding, fluorescence; actives lie on both sides. AID 1836. shares compounds with RGS16-Gao. binding response (% of control), % at 10 µM. 1,700 tested, 3% active; in the data active = binding response below about 72% or above about 130%; inactive = in between;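 also: Galphao activated as GDP AlF4 complex before binding bead RGS8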
RGS7-Gao single: RGS7-Galphao interaction regulation, single point confirmation | bead-based flow cytometry RGS7-Galphao binding; actives lie on both sides | shares compounds with RGS16-Gao | response (percent of control binding), % at 10 µM | 1,700 tested, 7.8% active; in the data active = response below about 75% or above about 130%; inactive = in between;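 also: fluorescent Galphao activated with GDP and aluminum fluoride binding bead-coupled RGS7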
RGS16-Gao single: RGS16-Galphao interaction regulation, single point confirmation | bead-based flow cytometry, RGS16-Galphao binding; actives lie on both sides | shares compounds with RGS16-Gao | 1,700 tested, 4% active | response (% of control binding), % at 10 µM; in the data active = response below about 74% or above about 130%; inactive = in between;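 also: Galphao activated as the GDP aluminium fluoride complex binding bead-coupled RGS16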
RGS4-Gao single: RGS4-Galphao interaction regulation, single point confirmation; shares compounds with RGS16-Gao; RGS4-Galphao binding, multiplexed bead flow cytometry; actives lie on both sides; binding response (% of control), % at 10 µM; 1,700 tested, 4% active; in the data active = binding response below about 74% or above about 130%; inactive = in between
RGS19-Gao conf: RGS19-Galphao interaction regulation, single point confirmation. shares compounds with RGS16-Gao. bead-based flow cytometry RGS19-Galphao binding; actives lie on both sides. response (percent of control binding), % at 10 µM. 1,700 tested, 5% active. AID 1841; in the data active = response below about 50% or above about 160%; inactive = in between
Hits are given with their value; i = inactive; ? = inconclusive; nt = no result given; [ ] = dose if it differs, or a comment. Unless noted, no rule for the calls is given here.

SMILES	RGS7-Gao reg	RGS16-Gao	RGS4-Gao reg	RGS8-Gao reg	Avidin fluor	GSH fluor	Avidin counter	RGS8-Gao confirm	RGS7-Gao single	RGS16-Gao single	RGS4-Gao single	RGS19-Gao conf	others
Cc1cc(C)c(C#N)c(SCCS(=O)(=O)c2ccc(Cl)cc2)n1	?	i	i	i	i	nt	nt	nt	nt	nt	nt	nt
Cc1ccc(-c2ccc(S(=O)(=O)NCC3CCCO3)cc2)cc1 (stereo not drawn)	i	i	i	i	i	i	nt	nt	nt	nt	nt	nt
O=C(CSc1nc2ccccc2s1)N/N=C/c1ccco1	i	i	i	i	i	i	nt	nt	nt	nt	nt	nt
CCN(CC)CCOC(=O)c1ccc(NC(=O)c2ccc(Cl)c(S(=O)(=O)N3CCCCCC3)c2)cc1	i	i	i	i	i	i	nt	nt	nt	nt	nt	nt
Cc1cc(=O)oc(C)c1C(=O)Nc1cccc(F)c1	?	i	i	i	i	nt	nt	nt	nt	nt	nt	nt
O=C(NNC(=S)Nc1ccccc1)C1CCCCC1	i	i	i	i	i	i	nt	nt	nt	nt	nt	nt
Cc1cc(=O)oc2cc(NC(=O)CC3(CC(=O)O)CCCC3)ccc12	?	i	i	i	i	nt	nt	nt	nt	nt	nt	nt
CC1(C)Cc2c(sc3c2c(=N)n(Cc2ccco2)c(=O)n3Cc2ccc(F)cc2)CO1	i	i	i	i	i	i	nt	nt	nt	nt	nt	nt
Oc1ccc(-c2n[nH]c(=S)n2-c2ccc3c(c2)OCCO3)c(O)c1	i	15	i	i	i	i	i	i	i	i	i	i	RGS4-Gao HTS=99
CCN(CC)c1ccc(N=Cc2ccccc2[N+](=O)[O-])cc1	i	i	i	i	i	i	nt	nt	nt	nt	nt	nt
CCN=C1SC(CC(=O)NC(C)c2ccccc2)C(=O)N1CC (stereo not drawn)	?	i	i	i	i	i	nt	nt	nt	nt	nt	nt
CC12CCC(C1)C(C)(C)C2OC(=O)c1ccccc1C(=O)O (stereo not drawn)	?	i	154.8[activator]	i	i	nt	i	i	i	i	i	i
CCCCNC1CCS(=O)(=O)C1 (stereo not drawn)	nt	nt	nt	nt	nt	i	i	i	i	i	i	i
O=C(COC(=O)C12CC3CC(CC(C3)C1)C2)Nc1ccccc1F	i	i	i	i	i	i	nt	nt	nt	nt	nt	nt
COc1ccc(CCNC(=O)COC(=O)C23CC4CC(CC(Br)(C4)C2)C3)cc1	i	14	i	i	i	i	i	i	i	i	i	i	RGS4-Gao HTS=91
Cc1ccccc1NC(=S)NCc1cccn1C	i	178[activator]	i	i	i	i	i	i	i	i	i	i	RGS4-Gao HTS=97
COc1ccc(N(CC(=O)NCc2ccccc2)C(=O)Cn2nnc(-c3ccccc3F)n2)cc1OC	i	i	i	i	i	i	nt	nt	nt	nt	nt	nt
Cc1cccc(OCc2nnc(SCC(=O)N3CC(=O)Nc4ccccc43)o2)c1	i	i	i	i	i	i	nt	nt	nt	nt	nt	nt
COC(=O)c1ccc(C(=O)OC)c(NC(=O)CSc2ccccn2)c1	157[activator]	i	i	i	87	i	i	i	i	i	i	i	RGS4-Gao HTS=107
O=C1c2cccc3c(O)ccc(c23)C(=O)N1Cc1ccccc1	164[activator]	186[activator]	181[activator]	i	81	162	i	126[activator]	264[activator]	203[activator]	204[activator]	219[activator]
COc1cccc(C(=O)NCCOc2cc(C)cc(C)c2)c1	i	i	i	i	i	i	i	i	i	i	i	i
O=C(CCc1ccccc1)NNC(=O)c1ccc(NC(=O)c2ccccc2)cc1	i	2.7	i	i	i	i	i	i	i	i	i	i	RGS4-Gao HTS=82
CCCCOc1ccc(C(=O)N/C(=C/C=C/c2ccccc2)C(=O)NCCO)cc1	i	i	i	i	i	i	nt	nt	nt	nt	nt	nt
CCn1c(SCC(=O)OCc2ccccc2)nc2c1c(=O)n(C)c(=O)n2C	i	i	i	i	i	i	nt	nt	nt	nt	nt	nt
NC(=O)c1ccc(NC(=O)c2ccc(CN3CCOCC3)cc2)cc1	nt	nt	nt	nt	nt	i	i	i	i	i	i	i
SMILES	RGS7-Gao reg	RGS16-Gao	RGS4-Gao reg	RGS8-Gao reg	Avidin fluor	GSH fluor	Avidin counter	RGS8-Gao confirm	RGS7-Gao single	RGS16-Gao single	RGS4-Gao single	RGS19-Gao conf	others
O=C(COC(=O)c1ccccc1)NCc1cccs1	i	i	i	i	i	i	nt	nt	nt	nt	nt	nt
CC(C)c1ccccc1NC(=S)N(C)C	?	-25.4	-47.1	10.2	i	nt	i	i	i	i	i	i
CN(C)C(=O)CSc1nnc(-c2ccc(F)cc2)c2ccccc12	?	i	28	51	i	nt	i	i	i	i	i	i
COc1ccc(NS(=O)(=O)c2ccc(OCC(=O)N3CCOCC3)cc2)cc1	15.7	11.5	20.8	13.0	i	i	i	i	i	i	i	i
C=CCNC(=O)NC(=O)COC(=O)c1ccccc1Sc1ccc(C(F)(F)F)cc1[N+](=O)[O-]	i	184[activator]	i	i	i	i	i	i	i	i	i	i	RGS4-Gao HTS=106
Cc1ccc(S(=O)(=O)NCCc2nnc3ccc(SCC(=O)Nc4nc5ccccc5s4)nn23)cc1	i	177.3[activator]	i	i	i	i	i	i	i	i	i	i	RGS4-Gao HTS=104.8
CCOC(=O)c1cc(-c2ccc(OC)cc2)nc2c1c(C)nn2CCC#N	i	i	i	i	56	i	nt	nt	nt	nt	nt	nt
Nc1n[nH]c(N)c1N=Nc1ccc(Cl)cc1Cl	46.3	i	i	i	i	i	i	i	i	i	i	i	RGS4-Gao HTS=52.8
Cc1c(Br)c(C(F)(F)F)nn1CC(=O)NCCCn1ccnc1	i	i	i	i	i	i	nt	nt	nt	nt	nt	nt
